The text below walks through data of PubChem BioAssay (EPA / NIEHS).

By AC50 is commonly meant the concentration at which the activity in the assay is half-maximal.

SMILES strings stand for the structures. Active and inactive are the calls of the source. The calls were made as follows: active = hit-call score of the fitted dose curve at least 0.9, where 1 is the maximum; inactive = score below 0.9.

Holding throughout (conditions): mRNA level, 48 h; actives raise or lower the signal
Read-out in assay [1]: Insulin Like Growth Factor 1 (IGF1), IGF1 (gene 3479)
Put plainly: LTEA_HepaRG_IGF1: Life Technologies and Expression Analysis (LTEA) Assay for Insulin Like Growth Factor 1 (IGF1) using HepaRG (AID 2283506). In a few lines:
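Differentiated HepaRG cells in serum-free induction medium, exposed 48 h in duplicate to 8 half-log concentrations up to 100 uM in 0.5% DMSO. IGF1 mRNA by Fluidigm qRT-PCR, normalised to ACTB, GAPDH and POLR2A.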

Read-out in assay [2]: Intercellular Adhesion Molecule 1 (ICAM1), ICAM1 (gene 3383)
Kind of assay: LTEA_HepaRG_ICAM1: Life Technologies and Expression Analysis (LTEA) Assay for Intercellular Adhesion Molecule 1 (ICAM1) using HepaRG (AID 2283507). In a few lines:
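Differentiated human HepaRG cells in serum-free induction medium exposed 48 h in duplicate to 8 half-log concentrations (top 100 uM, 0.5% DMSO). ICAM1 mRNA quantified by TaqMan qRT-PCR, normalized to ACTB, GAPDH and POLR2A; bidirectional fitting versus DMSO.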

Read-out in assay [3]: Insulin-like growth factor-binding protein 1 (IGFBP1), IGFBP1 (gene 3484)
Put plainly: LTEA_HepaRG_IGFBP1: Life Technologies and Expression Analysis (LTEA) Assay for Insulin-like growth factor-binding protein 1 (IGFBP1) using HepaRG (AID 2283508). In a few lines:
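HepaRG cells, plated 48 h then switched to serum-free induction medium, exposed in duplicate for 48 h to 8-point half-log series from 100 uM in 0.5% DMSO. mRNA measured by qRT-PCR, normalized to ACTB/GAPDH/POLR2A; bidirectional fit versus DMSO.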

Read-out in assay [4]: Interleukin 6 (IL6), IL6 (gene 3569)
Kind of assay: LTEA_HepaRG_IL6: Life Technologies and Expression Analysis (LTEA) Assay for Interleukin 6 (IL6) using HepaRG (AID 2283509). The procedure, abridged: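 HepaRG cells exposed in duplicate for 48 h to eight half-log concentrations, top 100 uM, in 0.5% DMSO serum-free induction medium. mRNA measured by qRT-PCR, normalized to ACTB, GAPDH and POLR2A. Bidirectional fit versus DMSO.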

Read-out in assay [5]: Interleukin 6 Receptor (IL6R), IL6R (gene 3570)
Put plainly: LTEA_HepaRG_IL6R: Life Technologies and Expression Analysis (LTEA) Assay for Interleukin 6 Receptor (IL6R) using HepaRG (AID 2283510).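 As to AC50: TaqMan qRT-PCR signal normalized to ACTB GAPDH and POLR2A housekeeping genes.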 In a few lines: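 Differentiated HepaRG cells, plated 48 h, then exposed in duplicate for 48 h in serum-free induction medium to 8 half-log concentrations (top 100 uM, 0.5% DMSO). IL6R mRNA measured by TaqMan qRT-PCR, normalized to ACTB/GAPDH/POLR2A; bidirectional fit vs DMSO.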

Read-out in assay [6]: Potassium channel subfamily K member 1 (KCNK1), KCNK1 (gene 3775)
Kind of assay: LTEA_HepaRG_KCNK1: Life Technologies and Expression Analysis (LTEA) Assay for Potassium channel subfamily K member 1 (KCNK1) using HepaRG (AID 2283511). In a few lines: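 Differentiated HepaRG cells, 48 h exposure in serum-free induction medium with 0.5% DMSO; 8 concentrations, half-log from 100 uM, duplicate. KCNK1 mRNA by qRT-PCR, normalized to ACTB, GAPDH, POLR2A; bidirectional fit vs DMSO.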

Read-out in assay [7]: Keratin 19 (KRT19), KRT19 (gene 3880)
Kind of assay: LTEA_HepaRG_KRT19: Life Technologies and Expression Analysis (LTEA) Assay for Keratin 19 (KRT19) using HepaRG (AID 2283512). In a few lines:
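Differentiated HepaRG cells in serum-free induction medium, exposed 48 h in duplicate to 8 half-log concentrations up to 100 uM in 0.5% DMSO. KRT19 mRNA by qRT-PCR, normalized to ACTB, GAPDH, POLR2A; bidirectional fit vs DMSO.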

Read-out in assay [8]: JUN Transcription Factor, JUN (gene 3725)
Kind of assay: LTEA_HepaRG_JUN: Life Technologies and Expression Analysis (LTEA) Assay for JUN Transcription Factor using HepaRG (AID 2283513). The procedure, abridged: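 HepaRG cells, 48 h post-plating, exposed 48 h in serum-free induction medium to 8-point half-log series (top 100 uM, 0.5% DMSO), duplicate; mRNA by qRT-PCR (TaqMan, Fluidigm), normalized to ACTB/GAPDH/POLR2A; bidirectional fit vs DMSO.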

Read-out in assay [9]: Lipase C (LIPC), LIPC (gene 3990)
Kind of assay: LTEA_HepaRG_LIPC: Life Technologies and Expression Analysis (LTEA) Assay for Lipase C (LIPC) using HepaRG (AID 2283514). In a few lines: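 HepaRG cells, 48 h after plating, treated in duplicate for 48 h in serum-free induction medium over 8 half-log concentrations from 100 uM, 0.5% DMSO. LIPC mRNA by TaqMan qRT-PCR normalized to ACTB/GAPDH/POLR2A; bidirectional fit versus DMSO.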

Read-out in assay [10]: Lipoprotein lipase (LPL), LPL (gene 4023)
Kind of assay: LTEA_HepaRG_LPL: Life Technologies and Expression Analysis (LTEA) Assay for Lipoprotein lipase (LPL) using HepaRG (AID 2283515). The procedure, abridged:
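Differentiated HepaRG cells, plated 48 h, then exposed 48 h in serum-free induction medium to 8 concentrations (top 100 uM, half-log steps) in 0.5% DMSO, duplicate. LPL mRNA measured by qRT-PCR, normalized to ACTB, GAPDH and POLR2A.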

Read-out in assay [11]: matrix metalloproteinase-10 (MMP10), MMP10 (gene 4319)
Kind of assay: LTEA_HepaRG_MMP10: Life Technologies and Expression Analysis (LTEA) Assay for matrix metalloproteinase-10 (MMP10) using HepaRG (AID 2283517). In a few lines:
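Differentiated HepaRG cells in serum-free induction medium exposed 48 h in duplicate to 8-point half-log series up to 100 uM in 0.5% DMSO. mRNA quantified by qRT-PCR, normalised to ACTB, GAPDH, POLR2A; bidirectional fit versus DMSO.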

Read-out in assay [12]: Paternally Expressed 10 (PEG10), PEG10 (gene 23089)
Put plainly: LTEA_HepaRG_PEG10: Life Technologies and Expression Analysis (LTEA) Assay for Paternally Expressed 10 (PEG10) using HepaRG (AID 2283520). In a few lines: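 Differentiated HepaRG cells exposed 48 h in serum-free induction medium to eight half-log concentrations topping at 100 uM, 0.5% DMSO, in duplicate. PEG10 mRNA quantified by TaqMan qRT-PCR, normalized to ACTB, GAPDH and POLR2A; bidirectional fit versus DMSO.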

Read-out in assay [13]: Nuclear factor NF-kappa-B p105 subunit (Homo sapiens) (UniProt P19838)
Kind of assay: LTEA_HepaRG_NFKB1: Life Technologies and Expression Analysis (LTEA) Assay for Nuclear Factor Kappa B Subunit 1 (NFKB1) using HepaRG (AID 2283521).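 As to outcome: TaqMan qRT-PCR transcript normalised to ACTB GAPDH and POLR2A housekeeping genes.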 In a few lines: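 NFKB1 transcript was measured by TaqMan qRT-PCR on Fluidigm arrays, normalised to three housekeeping genes and fitted in both directions against 0.5% DMSO. HepaRG cells were dosed in duplicate for 48 h in serum-free induction medium, eight half-log steps from 100 uM.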

Read-out in assay [14]: Protein phosphatase 2A (PPP2R4), PTPA (gene 5524)
Put plainly: LTEA_HepaRG_PPP2R4: Life Technologies and Expression Analysis (LTEA) Assay for Protein phosphatase 2A (PPP2R4) using HepaRG (AID 2283522). The procedure, abridged:
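Differentiated human HepaRG cells in serum-free induction medium were exposed 48 h to 8 concentrations (top 100 µM, half-log steps, duplicate) in 0.5% DMSO. PPP2R4 mRNA was measured by TaqMan qRT-PCR, normalised to ACTB, GAPDH and POLR2A, and fitted bidirectionally versus DMSO.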

Read-out in assay [15]: Phosphatase and tensin (PTEN), PTEN (gene 5728)
Put plainly: LTEA_HepaRG_PTEN: Life Technologies and Expression Analysis (LTEA) Assay for Phosphatase and tensin (PTEN) using HepaRG (AID 2283523). In a few lines: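 HepaRG cells, 48 h after plating, exposed in duplicate for 48 h in serum-free induction medium to 8 half-log concentrations up to 100 uM (0.5% DMSO). PTEN mRNA by qRT-PCR, normalized to ACTB, GAPDH, POLR2A; bidirectional fit versus DMSO.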

Read-out in assay [16]: solute carrier (SLC22A1), SLC22A1 (gene 6580)
Kind of assay: LTEA_HepaRG_SLC22A1: Life Technologies and Expression Analysis (LTEA) Assay for solute carrier (SLC22A1) using HepaRG (AID 2283524). In a few lines:
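Differentiated human HepaRG cells in serum-free induction medium, exposed 48 h in duplicate to 8-point half-log series from 100 µM top in 0.5% DMSO. SLC22A1 mRNA by TaqMan qRT-PCR normalized to ACTB, GAPDH, POLR2A; bidirectional fit versus DMSO.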

Read-out in assay [17]: Pyruvate Dehydrogenase Kinase 4 (PDK4), PDK4 (gene 5166)
Kind of assay: LTEA_HepaRG_PDK4: Life Technologies and Expression Analysis (LTEA) Assay for Pyruvate Dehydrogenase Kinase 4 (PDK4) using HepaRG (AID 2283525). The procedure, abridged: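 HepaRG cells plated 48 h, then switched to serum-free induction medium and exposed in duplicate for 48 h to 8 half-log concentrations from 100 uM in 0.5% DMSO. PDK4 mRNA measured by qRT-PCR, normalized to ACTB, GAPDH and POLR2A; bidirectional fit versus DMSO.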

Read-out in assay [18]: matrix metalloproteinase-3 (MMP3), MMP3 (gene 4314)
Put plainly: LTEA_HepaRG_MMP3: Life Technologies and Expression Analysis (LTEA) Assay for matrix metalloproteinase-3 (MMP3) using HepaRG (AID 2283519). In a few lines:
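HepaRG cells (~100,000/well) in serum-free induction medium were dosed in duplicate for 48 h with an 8-point half-log series from 100 uM, 0.5% DMSO. MMP3 mRNA was quantified by Fluidigm TaqMan qRT-PCR, normalized to three housekeeping genes.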

Read-out in assay [19]: MYC, MYC (gene 4609)
Put plainly: LTEA_HepaRG_MYC: Life Technologies and Expression Analysis (LTEA) Assay for MYC using HepaRG (AID 2283518). In a few lines: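 Differentiated HepaRG cells exposed 48 h in serum-free induction medium to 8 concentrations (top 100 uM, half-log steps; 0.5% DMSO), duplicate. MYC mRNA measured by Fluidigm qRT-PCR, normalized to ACTB, GAPDH, POLR2A; bidirectional fit versus DMSO.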

Sequence of Nuclear factor NF-kappa-B p105 subunit (Homo sapiens) (P19838 whole entry, looked up): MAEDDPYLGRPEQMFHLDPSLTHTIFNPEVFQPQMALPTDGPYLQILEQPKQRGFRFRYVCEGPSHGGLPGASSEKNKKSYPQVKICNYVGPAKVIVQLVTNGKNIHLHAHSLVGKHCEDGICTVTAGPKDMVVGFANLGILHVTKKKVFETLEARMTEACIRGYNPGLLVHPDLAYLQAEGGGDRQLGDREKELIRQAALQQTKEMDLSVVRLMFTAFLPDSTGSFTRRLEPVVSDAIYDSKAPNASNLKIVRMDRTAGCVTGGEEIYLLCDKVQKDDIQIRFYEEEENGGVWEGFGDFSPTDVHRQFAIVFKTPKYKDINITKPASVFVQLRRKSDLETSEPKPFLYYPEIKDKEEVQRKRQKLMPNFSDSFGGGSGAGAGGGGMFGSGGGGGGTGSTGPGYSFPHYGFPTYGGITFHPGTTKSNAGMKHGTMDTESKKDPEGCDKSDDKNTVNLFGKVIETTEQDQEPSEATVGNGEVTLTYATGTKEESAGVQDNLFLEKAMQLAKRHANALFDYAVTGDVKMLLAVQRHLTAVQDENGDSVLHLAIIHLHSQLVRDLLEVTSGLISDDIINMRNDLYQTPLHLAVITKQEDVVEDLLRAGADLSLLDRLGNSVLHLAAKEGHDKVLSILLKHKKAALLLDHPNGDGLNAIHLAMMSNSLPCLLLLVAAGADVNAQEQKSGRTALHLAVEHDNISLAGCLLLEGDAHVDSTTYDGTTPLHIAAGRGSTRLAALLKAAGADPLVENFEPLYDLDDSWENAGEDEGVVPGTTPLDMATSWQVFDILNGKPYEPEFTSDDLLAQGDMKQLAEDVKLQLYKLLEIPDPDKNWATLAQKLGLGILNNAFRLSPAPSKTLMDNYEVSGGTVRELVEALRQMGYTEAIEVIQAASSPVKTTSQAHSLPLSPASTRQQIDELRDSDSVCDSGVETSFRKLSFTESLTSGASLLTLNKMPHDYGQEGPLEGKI

Consider `c1ccc2ccccc2c1`, for which the compound was classed as inactive in assay [1], in [2], in assay [3], in assay [4], in assay [5] and in assay [6]. In addition, the result in assay [7], in assay [8], in assay [9], in [10], in [11] and in [12] was inactive. Besides, the result in [13], in assay [14], in assay [15], in assay [16] and in [17] was inactive.
As for `O=C(Nc1ccc(Cl)cc1)Nc1ccc(Cl)c(Cl)c1`, the AC50 was 24.4 µM (active) in [1]; 27.7 µM (active) in assay [3]; 23.3 µM (active) in assay [4]; 29 µM (active) in assay [6]; 22.8 µM (active) in [8]; 15.1 µM (active) in [9]. Also, the AC50 is 12.7 µM (active) in [10]; 27.6 µM (active) in assay [11]; 28.1 µM (active) in assay [18]; 21.8 µM (active) in assay [12]; 12.2 µM (active) in [13]; 21.3 µM (active) in assay [14]. For the same compound, the AC50 in [15] was 22.2 µM (active); in assay [16], 17.4 µM (active); in [17], 27 µM (active). Also, the call in assay [2] and in assay [5] was inactive.
For the compound `O=C(O)Cn1c(=O)n(Cc2ccc(Br)cc2F)c(=O)c2ccc(Cl)cc21`, the compound was classed as inactive in [1], in [2], in assay [3], in assay [4], in assay [5] and in [6]. Also, the compound was classed as inactive in assay [8], in assay [9], in assay [11], in assay [19], in assay [18] and in assay [12]. Moreover, the call in [13], in assay [14], in [15] and in assay [16] was inactive. The concentration at half-maximal activity (AC50) was 9.92 µM (active) in assay [10] and 38.8 µM (active) in assay [17].
Regarding `CCCCCc1ccc(N)cc1`, the call in assay [1], in assay [2], in assay [3], in assay [4], in assay [5] and in assay [6] was inactive. The compound was called inactive in assay [7], in [8], in assay [9], in [10], in assay [11] and in [12]. The compound was called inactive in [13], in [14], in assay [15], in assay [16] and in [17].
On to `Cc1cccc2ccccc12`, for which the outcome in [1], in [2], in assay [3], in [4], in [5] and in assay [6] was inactive. Moreover, the result in [8], in assay [9], in assay [10], in assay [11], in assay [19] and in assay [18] was inactive. Also, the compound was called inactive in [12], in assay [13], in [14], in assay [15], in [16] and in [17].
For `Cc1occc1C(=O)Nc1ccc(C(=O)N2CCC(F)(F)/C(=C\C(=O)N3CCC(N4CCCCC4)CC3)c3ccccc32)cc1`, the AC50 in assay [1] is 5.3 µM (active); in assay [3], 46.1 µM (active); in assay [4], 51.9 µM (active); in [5], 27.5 µM (active); in assay [9], 45.4 µM (active); in assay [10] it was 31.2 µM (active). For the same compound, the AC50 in [12] was 48 µM (active); in [16], 32.2 µM (active); in [17], 50.3 µM (active). The result in assay [2], in assay [6], in assay [8], in assay [11], in [19] and in assay [13] was inactive. Besides, the compound was called inactive in assay [14] and in assay [15].
